Compound activity (PubChem BioAssay)
Compounds with a hit are over-represented: about 1.6% of the library has one in this group of screens.
KCNQ2 block = KCNQ2 (rat) channel inhibition; O88943; CHO-K1 KCNQ2, FluxOR thallium flux, 20 min; stronger effect = lower value; B-score at 10 µM; 310,000 tested, 1.1% active; AID 2156;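 active = fluorescence ratio B-score at most minus 3 library SDs, with starting brightness B-score within 2 library SDs, cut at about -5.5 in these data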
Target sequence (O88943 whole entry, looked up): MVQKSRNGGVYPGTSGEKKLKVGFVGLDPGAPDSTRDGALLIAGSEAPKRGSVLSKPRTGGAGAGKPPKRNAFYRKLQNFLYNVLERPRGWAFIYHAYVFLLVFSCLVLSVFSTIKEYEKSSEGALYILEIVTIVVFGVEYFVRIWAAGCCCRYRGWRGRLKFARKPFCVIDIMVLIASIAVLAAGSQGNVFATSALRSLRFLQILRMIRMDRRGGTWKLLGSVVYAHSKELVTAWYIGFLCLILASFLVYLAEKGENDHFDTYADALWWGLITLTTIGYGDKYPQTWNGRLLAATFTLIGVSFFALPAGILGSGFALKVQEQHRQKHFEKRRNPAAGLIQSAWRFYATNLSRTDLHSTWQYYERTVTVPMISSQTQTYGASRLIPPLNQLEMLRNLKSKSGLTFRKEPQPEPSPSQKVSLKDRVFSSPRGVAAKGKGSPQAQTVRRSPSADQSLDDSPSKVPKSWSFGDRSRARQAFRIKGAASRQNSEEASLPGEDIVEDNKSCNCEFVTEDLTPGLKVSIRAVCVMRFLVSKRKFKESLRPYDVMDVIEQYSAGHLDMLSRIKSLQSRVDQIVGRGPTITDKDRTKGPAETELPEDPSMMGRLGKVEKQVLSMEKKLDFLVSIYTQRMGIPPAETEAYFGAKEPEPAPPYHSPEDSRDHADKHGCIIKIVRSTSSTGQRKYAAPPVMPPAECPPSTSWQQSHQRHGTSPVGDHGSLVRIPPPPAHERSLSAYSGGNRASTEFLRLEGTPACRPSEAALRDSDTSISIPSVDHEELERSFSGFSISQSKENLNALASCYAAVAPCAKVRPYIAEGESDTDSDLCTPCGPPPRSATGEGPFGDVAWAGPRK
KCNQ2 enhance = potentiators of rat KCNQ2 potassium channel; O88943; CHO-K1 KCNQ2, FluxOR thallium flux fluorescence; stronger effect = higher value; B-score at 10 µM; 310,000 tested, 0.54% active;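 active = fluorescence ratio B-score at least 3 SD of library B-scores, with initial fluorescence B-score within 3 of them, cut at about 5.3 in these data; same plate scores as AID 2156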;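 note: B-score of peak minus minimum over baseline fluorescence ratio after K+ and Tl+ stimulus; positive B-score means potentiation of KCNQ2 with more thallium influx and brighter signal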
* hit, by the source's call; i = inactive; nt = no result shown.

SMILES	KCNQ2 block	KCNQ2 enhance
COc1ccc(C2NC3=C(CCC3)C3(C#N)C4(N=C(N)C23C#N)OCCO4)cc1 (centres undefined)	i	nt
O=C(CCNC(=O)c1ccccc1Cl)NCCc1ccc(C(F)(F)F)cc1	i	nt
O=c1c2ccccc2nc(SCc2nnc(-c3ccccc3Br)o2)n1-c1ccccc1	i	nt
COc1ccc(CN(C)CC(=O)NC2CCCc3ccccc32)cc1OC (centres undefined)	i	nt
CN(C1=C(NC(=O)c2ccccc2)C(=O)c2ccccc2C1=O)C1CCS(=O)(=O)C1 (centres undefined)	i	3.53
COC(=O)C1=C(C)N(c2cccc(C)c2)C(=O)/C1=C\c1cccs1	-6.71*	-6.71
Cc1c([N+](=O)[O-])nnn1-c1cc(Cl)cc(Cl)c1	i	0.17
Cc1ccccc1-c1nc2ccc(Cl)cc2c(=O)n1O	i	nt
Cc1ccc2nc(-c3cccc(Br)c3)cc(C(=O)NCC3CCCO3)c2c1 (centres undefined)	i	nt
CN(C)S(=O)(=O)c1ccc(NC=O)cc1	i	0.77
COc1ccc(-c2noc(CCCOc3ccc(Cl)cc3Cl)n2)cc1	i	nt
Cc1ccccc1NC(=O)CSc1nnc(C2CC2)n1CC1CCCO1 (centres undefined)	i	2.01
Cc1ccc(C)c(NC(=O)CN(C)C(=O)c2ccccc2OCc2ccccc2Cl)c1	i	nt
CCOC(=O)C1=NNC(C(=O)c2ccccc2)C1c1ccc(C)cc1 (centres undefined)	i	nt
CC12CCC(c3c(C(=O)Nc4nccs4)nn(-c4ccccc4)c31)C2(C)C (centres undefined)	-8.29*	-8.29
CCOC(=O)c1cnc2ccccc2c1Nc1cccc(C(=O)O)c1	i	2.05
Cc1ccc(C)c(S(=O)(=O)N2CCCOC2CNC(=O)C(=O)NC2CCCC2)c1 (centres undefined)	i	nt
O=C(O)CCN1CCc2ccccc2C1c1ccncc1 (centres undefined)	i	nt
CCN1/C(=C/C=C/C=C/c2sc3ccccc3[n+]2CC)Sc2ccccc21	-21.1*	-21.1
O=c1c2ccccc2[nH]c(=S)n1CCC1=CCCCC1	i	8.45*
CCCn1c(SCC#N)nc2c(c1=O)C1(CCCC1)Cc1ccccc1-2	-6.39*	-6.39
O=C(C1=C[C@@H](C2CCCCC2)C[C@@H](OCCCCO)O1)N1CCN(Cc2ccccc2)CC1	-5.7*	-5.7
O=c1ccc2cc3c([nH]c4ccc(Br)cc43)oc-2c1O	i	9.65*
COC(=O)C1C(O)=C(C=Nc2cccc3ccccc23)C(=O)CC1(C)C (centres undefined)	-5.97*	-5.97
O=C(COc1ccc(Br)cc1)NC1CC1	i	0.88
SMILES	KCNQ2 block	KCNQ2 enhance
COC(=O)c1ccc(NC(=O)CSC2=Nc3ccccc3C3CC=NN23)cc1 (centres undefined)	i	nt
COC(=O)/C(=C\c1ccc2c(c1)c1ccccc1n2C)NC(=O)c1ccccc1	-7.6*	-7.6
C/C(=N\OCC(=O)Nc1cc(C)cc(C)c1)c1ccc2c(c1)OCCO2	i	nt
N#Cc1nc(-c2cccc3ccccc23)oc1NCCN1CCCCC1	-7.94*	-7.94
COc1cccc(-c2cc3nc4c(c(NCC(C)(C)CN(C)C)n3n2)CCCC4)c1	-7.7*	-7.7
CCOC(=O)c1ccc(N2CCN(c3ccccc3F)CC2)c(NC(=O)Nc2ccccc2)c1	-6.34*	-6.34
Cc1ccc(Cl)cc1N1CCN(C(=S)NCc2ccco2)CC1	i	nt
O=C(NCc1ccccc1)C1CCCN(S(=O)(=O)c2ccc(F)cc2)C1 (centres undefined)	i	nt
O=S(=O)(NCC(c1ccc2c(c1)OCO2)N1CCOCC1)c1ccccc1 (centres undefined)	i	nt
COc1ccc(C2Nc3ccccc3C(=O)N2Cc2ccco2)cc1COc1ccc([N+](=O)[O-])cc1 (centres undefined)	-6.79*	-6.79
Cc1ccc(NC2=NCC(=O)N2Cc2cccs2)cc1C	i	0.74
CC[n+]1c(/C=C/Nc2ccccc2)sc2ccccc21	i	0.92
O=C(/C=C/c1ccccc1[N+](=O)[O-])NC1CCCC1	i	nt
CCN(CC(=O)Nc1c(F)cccc1F)C(=O)c1cc([N+](=O)[O-])ccc1N1CCOCC1	i	0.04
CCOC(=O)C1=NN(C(=O)c2ccco2)C2(CC2)C1	i	0.13
Cc1ccccc1NC(=O)CN1CCc2ccccc2C1	i	nt
CN(C)CC(=O)Nc1cc(C(F)(F)F)ccc1Cl	i	0.07
CC(C)c1ccc(NC(=O)C(c2ccccc2)N(C)C(=O)c2cnccn2)cc1 (centres undefined)	i	0.26
O=[N+]([O-])c1cccc(/C=N/N2CCN(Cc3ccccc3)CC2)c1	i	nt
CCN(Cc1ccccc1)C(=O)c1oc2ccc(C)cc2c1C	-5.82*	-5.82
Oc1ccc(NCc2cccc(OCc3ccccc3)c2)cc1	i	nt
CCn1c(C)c(C)c2cc(C(=O)N3CCCC3)ccc21	i	0.37
CCCCNC(=S)N(C)/N=C/c1ccc(OCc2ccc(C(=O)OC)cc2)c(OC)c1	i	0.71
O=C1[C@@H]2Cc3c([nH]c4ccccc34)CN2C(=O)CN1CCCO	i	0.73
O=C(Nc1cccc2ccccc12)NC1CCCCC1O (centres undefined)	i	nt
SMILES	KCNQ2 block	KCNQ2 enhance
O=C1CN(c2ccccc2)C(=S)N1C(=O)c1ccc(Br)cc1	-5.82*	-5.82
CCN(CC)S(=O)(=O)c1ccc2c(c1)oc(=O)n2CC(=O)NC1CCCCC1	i	nt
O=C(O)c1ccc(NS(=O)(=O)c2cccc(C(=O)Nc3cccc(C(=O)O)c3)c2)cc1	i	nt
Cc1ccc(-c2csc(NC(=S)NC(=O)c3ccco3)n2)cc1	i	10.7*
COc1cccc2c1cc1c(=O)n(CC(=O)NCCCN3CCN(C)CC3)nc(C)n12	i	1.06
Cc1ccc(/C=C/C(=O)c2ccc(C)cc2)cc1	i	nt
COc1ccc(O[C@H]2C=C[C@@H](c3ccccc3)O[C@@H]2CO/N=C(\C)CCN2CCc3nc(-c4ccccc4)c(-c4ccccc4)cc3C2)cc1	i	7.48*
CSCCC(NC(=O)c1ccccc1Cl)C(=O)N1CCN(C(c2ccccc2)c2ccccc2)CC1 (centres undefined)	-7.16*	-7.16
O=C(O)[C@@H]1CCCC[C@@H]1C(=O)N1CCc2ccccc2C1CN1C(=O)c2ccccc2C1=O (some centres undefined)	i	nt
COC(=O)C1=NN(C(=O)c2ccccc2)C(C)(O)C1 (centres undefined)	i	1.54
Cc1ccc2nc(-c3ccccc3)cc(C(=O)NCC(c3ccco3)N(C)C)c2c1 (centres undefined)	-5.8*	-5.8
O=C(Nc1csc(Cc2c(Cl)cccc2Cl)n1)NN1CCOCC1	i	6.08*
CNC(=O)c1ccc(-c2sc3nc(N4CCOCC4)c4c(c3c2N)CC(C)(C)OC4)o1	i	0.03
CCC1(c2ccccc2)NC(=O)N(CC(=O)NCc2ccc(C)cc2)C1=O (centres undefined)	i	nt
COc1ccc(C(CNC(=O)c2oc3cc(C)c(Cl)cc3c2C)N2CCCCC2)cc1 (centres undefined)	-5.79*	-5.79
Clc1ccc(-n2cccc2CN2CCc3c([nH]c4ccccc34)C2c2ccccn2)nc1 (centres undefined)	i	nt
COc1ccc(NC(=O)C2CC(c3ccccc3O)=NO2)cc1OC (centres undefined)	i	nt
Cc1ccc(N(C(=O)NC2CCCCC2)C2=NCCCCC2)cc1	-5.81*	-5.81
CCCCCCc1cc2cc(S(=O)(=O)c3ccc(Cl)cc3)c(=O)oc2cc1O	i	1.16
